# Results: paper PMC5540273 (PLoS ONE, 2017)
# Key:
# Settings in all cases: concentration: 1 μM,replicates: in singlicate; n = 1
# EPHA7 = test system: EPHA7
# EPHA8 = test system: EPHA8
# EPHB1 = test system: EPHB1
# EPHB2 = test system: EPHB2
# EPHB3 = test system: EPHB3
# EPHB4 = test system: EPHB4
# EPHB6 = test system: EPHB6
# ERBB2 = test system: ERBB2
# ERBB3 = test system: ERBB3
# ERBB4 = test system: ERBB4
# 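Note: KINOMEscan kinase panel screen.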
Structure (SMILES),%Inh (EPHA7) [%],%Inh (EPHA8) [%],%Inh (EPHB1) [%],%Inh (EPHB2) [%],%Inh (EPHB3) [%],%Inh (EPHB4) [%],%Inh (EPHB6) [%],%Inh (ERBB2) [%],%Inh (ERBB3) [%],%Inh (ERBB4) [%]
Cc1occc1-c1nc(N)c(OC[C@@H](N)Cc2c[nH]c3ccccc23)cc1-c1cc2c(C)n[nH]c2cn1 [GSK1660450],3,24,24,0,23,11,0,79,0,56
O=C(NCCCN1CCOC1=O)c1cnc(NCc2cc(Cl)ccc2Cl)nc1NC1CCCC1,2,4,8,12,24,16,19,46,0,9
O=C(NCCNc1ccnc(NCc2ccc(F)cc2)n1)c1cc2ccccc2s1 [GSK1379944],12,34,6,80,27,16,18,13,0,0
Cl.Cl.Nc1nc(-c2ccc3c(N)n[nH]c3c2)cc(N2CCCC(NC(=O)c3ccccc3)C2)n1 (stereo not drawn) [GSK2286775],11,16,27,10,11,3,26,0,0,33
Cc1cc(C(=O)Nc2ccc(Oc3ccc4nc(NC(=O)C5CC5)cn4n3)cc2)nn1-c1ccccc1,0,37,18,30,19,37,89,19,87,19
Cc1ccc(-n2nc(C(C)(C)C)cc2NC(=O)Nc2ccc(OCCN3CCOCC3)c3ccccc23)cc1 [GW839464],72,86,–,37,7,31,0,24,26,0
Cl.Oc1cc(-c2nc(-c3ccccc3)[nH]c2-c2ccncc2)ccc1Cl [SB-386023],9,14,0,0,22,30,14,0,0,23
NC(=O)c1cc(-c2ccccc2)cc2c(C3CCNCC3)c[nH]c12 [GSK301362],20,23,26,29,15,1,16,16,0,9
C[C@@H]1CCN(C(=O)CC#N)C[C@@H]1N(C)c1ncnc2[nH]ccc12,21,10,0,0,0,0,10,0,0,15
Cc1ccc2c(-c3ccncc3)c(-c3ccc(F)cc3)nn2c1.Cl [GW461484],7,15,0,0,5,0,27,21,0,3
CCn1c(-c2nonc2N)nc2c(C#CC(C)(C)O)nc(OCCN)cc21.Cl.Cl [GSK902056],0,2,3,1,11,20,0,11,0,20
CC(C)Nc1cc(-c2ccc3c(N)n[nH]c3c2)nc(N)n1 [GSK2221681],12,18,0,0,0,0,0,8,0,0
Nc1nc(Nc2ccccc2)cc(-c2ccc3c(N)n[nH]c3c2)n1 [GSK2225749],0,0,4,0,0,0,0,32,0,0
Cc1cc2cn[nH]c2cc1-c1cccc2c(N)c(C(N)=O)nnc12,19,11,15,0,0,0,64,14,30,87
CCN(CC)CCCCNc1ncc2cc(-c3c(Cl)cccc3Cl)c(NC(=O)NC(C)(C)C)nc2n1,0,99.9,99.9,93,26,92.6,98.9,35,68,38
CC(C)N1C(=O)Cc2cc(Nc3ncc(C(F)(F)F)c(NCc4cccc(S(C)(=O)=O)c4)n3)ccc21,12,5,16,3,0,0,49,15,13,0
Cl.Cl.NC[C@H](CC1CCCCC1)NC(=O)c1cc(Br)c(-c2ccnc3[nH]ccc23)s1 [GSK1581427],14,52,17,0,5,10,10,1,0,22
CN(C)CCOc1ccc(-c2cc(-c3c[nH]nc3-c3ccccn3)ccn2)cc1 [GW835314],8,14,2,11,59,8,8,0,43,0
Cc1n[nH]c2ccc(-c3cc(OC[C@@H](N)Cc4ccccc4)cnc3-c3ccoc3)cc12.O=C(O)C(F)(F)F.O=C(O)C(F)(F)F [GSK507358],10,21,0,0,14,8,8,77,0,64
CN(C)CC(O)COc1ccc(Nc2nccc(-c3cnn4nc(N5CCOCC5)ccc34)n2)cc1 (stereo not drawn) [GW767488],9,0,9,0,0,95.4,73,5,40,33
CNC(=O)c1ccccc1Sc1ccc2c(/C=C/c3ccccn3)n[nH]c2c1,0,0,0,0,0,0,80,22,1,6
C[C@@H](Oc1cc(-c2cnn(C3CCNCC3)c2)cnc1N)c1c(Cl)ccc(F)c1Cl,–,54,68,–,16,52,99.6,7,0,0
Cl.Cl.NC[C@H](Cc1ccc(C(F)(F)F)cc1)NC(=O)c1cc(Br)c(-c2ccnc3[nH]ccc23)s1 [GSK1487252],10,47,12,10,20,14,12,9,0,41
C[C@H]1Oc2cc(cnc2N)-c2c(nn(C)c2C#N)CN(C)C(=O)c2ccc(F)cc21,35,2,27,30,2,35,82,28,0,0
CCN(CC)CCOc1ccc(Nc2ncc3cc(-c4c(Cl)cccc4Cl)c(=O)n(C)c3n2)cc1 [SB-601273],11,99.6,99.8,100,99.9,100,98.9,92.8,99.4,82
C=CC(=O)Nc1cc2c(Nc3ccc(F)c(Cl)c3)ncnc2cc1OCCCN1CCOCC1 [GW781483],8,33,9,–,0,24,52,–,83,–
COc1ccc(C[C@@H](CN)NC(=O)c2cc(Br)c(-c3ccnc4[nH]ccc34)s2)cc1.Cl.Cl [GSK1389063],12,59,19,1,31,32,35,25,0,38
